Laboratory results published in PubChem BioAssay (NCI).
About 83,000 compounds went through this panel and 20% of them were active in at least one assay; those are over-represented in the sample as a whole.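 Testing used 96-well plates and a 48-hour single-concentration exposure. Example: -40 means 40% of the starting cells died.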 Values without a mark were called inactive. Calls of active or inactive are those of the source.

Test system: NCI/ADR-RES ovarian
Assay: NCI-60 one-dose screen, 48 h (100 = growth as untreated, 0 = no growth, -100 = all killed)
Details: 10 µM unless noted
Description: Growth inhibition of the NCI/ADR-RES human […] tumor cell line is measured as a screen for anti-cancer activity. Cells are grown in 96 well plates and exposed to the test compound for 48 hours. Compounds are tested at a single concentration, which is 10^-5 M for most compounds. The reported endpoint is percent growth (GI% or GIPRCNT), where numbers from 0 - 100% represent growth inhibition, and numbers from -100% - 0 represent cell death. For example, a value of 40 represents 60% growth inhibition. A value of 0 means no net growth occurred over the course of the experiment. A value of -40 indicates 40% of cells at the beginning of the experiment died by the end of the experiment. A value of -100 means all cells are dead at the end of the experiment.
NCI-60 Human Tumor Cell Lines Screen was performed using the standard one-dose NCI protocol, which is described in more detail at https://dtp.cancer.gov/discovery_development/nci-60/default.htm.
Compounds with GIPRCNT values below 10 were considered active. Activity score was based on GIPRCNT using the following formula: […]
Score is 0 for GIPRCNT values of 100 or above, 50 for GIPRCNT values of 0, and 100 for GIPRCNT values of -100.

Row | SMILES | growth
1 | CCC(=O)Oc1ccc2c(c1)CC[C@@H]1[C@@H]2CC[C@]2(C)C[C@H](OC(=O)CC)C[C@@H]12 | 54.2%
2 | CC/C(=C(\c1ccc(O)cc1)c1ccc(OCCN(C)CCN(C)C(=O)CCC(=O)c2c(C)[nH]c(/C=C3\N=C(c4ccc[nH]4)C=C3OC)c2C)cc1)c1ccccc1 | 79.8%
3 | Cc1cc(-c2ccccc2)c(C)n1Cc1ccc(Cl)cc1 | 14%
4 | Cc1ccc(C2=NN(c3ccc(S(=O)(=O)NC(=O)NCc4ccccc4)cc3)C(c3ccc(N(C)C)cc3)C2)c(C)c1 (stereo not given) | 33.7%
5 | O=C(CC(O)c1ccncc1)c1ccccc1 (stereo not given) | 65.2%
6 | CC(=O)N1Cc2ccccc2C(C)Cc2cc(Cl)ccc21 (stereo not given) | 117%
7 | NC(=S)NN=C1CCCCC1 | 72.6%
8 | CCN(CC)CCCNc1nc(C)cc(Nc2ccc3nc(C)cc(N)c3c2)n1 | 101%
9 | C=CC(=O)N[C@H](/C=C/C(=O)OCC)Cc1ccc(-c2cc(Cl)cc(Cl)c2)cc1 | 81.8%
10 | CSc1ccccc1C#C/C=C\C#Cc1ccccc1N1CCCC1=O | 41.5%
11 | CC(=O)Nc1nc(C(=O)N2N=C(C)/C(=C/c3cccs3)C2=O)cs1 | 112%
12 | CCC1CCc2nc3sc(C(=O)Nc4ccccc4F)c(N)c3cc2C1 (stereo not given) | 62.5%
13 | CCN1C(=O)/C(=c2\sc3n(c2=O)C2C(NN=3)N(CC)C(=S)N2CC)c2ccccc21 (stereo not given) | 103%
14 | C=C1C(=O)O[C@H]2[C@H]1CC/C(Cn1cc(-c3ccsc3)nn1)=C\CC[C@@]1(C)O[C@@H]21 | 32%
15 | COc1cccc(-c2nc3sccn3c2-c2ccnc(NCCCNS(=O)(=O)c3ccc(F)cc3)n2)c1 | 15.5%
16 | O=C(Nc1ccc(I)cc1)c1cc([N+](=O)[O-])ccc1O | 29.1%
17 | C[C@]12CC[C@@H]3c4cc(O)c(O)cc4CC[C@H]3[C@@H]1CC[C@@H]2O | 28.5%
18 | Nc1c(C(=O)Nc2cccc(C(F)(F)F)c2)sc2nc3c(cc12)C(O)CCC3 (stereo not given) | 22.5%
19 | COc1ccc(/C=C/c2cc(N3CCOCC3)c3cc(F)c(F)cc3n2)cc1OC | 4.66% (active)
20 | CC(C)C[C@H](NC(=O)[C@H](Cc1ccccc1)n1ccc(N2CCCCC2)cc1=O)B(O)O | 90.3%

Row | SMILES | growth
21 | COc1cccc(/C=C/C(=O)c2sc(Nc3ccc(O)cc3)nc2C)c1 | 99%
22 | COc1cc(C2C=C(C)N=C3SC=C(C)N32)cc(OC)c1OC (stereo not given) | 19.5%
23 | O=C(N/N=C/c1c(Cl)cccc1Cl)c1ccccc1Nc1ccnc(C(F)(F)F)c1 | 67.6%
24 | CSc1ccccc1C#C/C=C\C#Cc1ccccc1N1CCCCC1=O | 102%
25 | COC(=O)C(CC(=O)c1ccc(-c2ccccc2)cc1)c1ccccc1 (stereo not given) | 17.5%
26 | Cc1sc2nc(CSc3nnc(-c4ccco4)o3)[nH]c(=O)c2c1C | 112%
27 | CC(=O)n1cc([C@H]2CC[C@H](c3cn(C(C)=O)c4ccccc34)c3c2[nH]c2ccccc32)c2ccccc21 | 80.7%
28 | Cc1ccc(C(=O)c2sc3nc4c(cc3c2N)CCCC4)c(C)c1 | 13.9%
29 | O=C(Nc1cccc(Cl)c1)c1cc([N+](=O)[O-])ccc1O | 56%
30 | COc1cc(-c2csc(NC(=O)c3cc(C(F)(F)F)cc(C(F)(F)F)c3)n2)cc(OC)c1OC | 16.2%
31 | O=C(Nc1ccccc1)OCC1OCOC(COC(=O)Nc2ccccc2)C1OC(=O)Nc1ccccc1 (stereo not given) | 69.8%
32 | O=C1CCCCN1CCCCC#Cc1ccccc1C#Cc1ccc([N+](=O)[O-])cc1 | 43.4%
33 | N#Cc1c(NC(=O)c2ccc([N+](=O)[O-])o2)[n+]([O-])c2cc(F)c(F)cc2[n+]1[O-] | 102%
34 | COc1cc2nc(N3CCC[C@@H](NC4=CC(=O)c5ccccc5C4=O)C3)nc(N)c2cc1OC | 99%
35 | COc1ccc(Cl)cc1NC(N)=S | 105%
36 | CN(C)c1ccc(-c2ccc(-c3ccc(C(=N)N)cn3)o2)cc1 | 22.5%
37 | CCN1C(=S)N(CC)C2Nn3c(s/c(=C4\C(=O)N(C)c5ccccc54)c3=O)=NC21 (stereo not given) | 6.63% (active)
38 | O=C(CN1CCN(c2cc3c(cc2F)c(=O)c(C(=O)O)cn3C2CC2)CC1)Nc1ccc(C(=O)/C=C/c2ccccc2)cc1 | 93.5%
39 | O=S(=O)(NCCCNc1cc(-c2cn(-c3ccccc3)nc2-c2cccc(O)c2)ccn1)c1ccc(Cl)cc1 | 23.7%
40 | Cc1cccc(NC(=O)c2sc3nc4c(cc3c2N)CCCC4)c1 | 11.1%
